NLRP3 yeast inh – blocks the NALP3 inflammasome reconstituted in yeast; inhibition, % at 10 µM; 330,000 compounds, 0.39% hits; Yeast reconstituted NLRP3/ASC/caspase-1, beta-gal luminescence, 24 h; AID 2825;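 active = inhibition of 50% or more; inactive = inhibition below 50%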;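 note: plate controls were induced DMSO wells for no effect and uninduced yeast grown without galactose for full effect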
tim10-1 inh – inhibits growth of tim10-1 mutant yeast; S. cerevisiae tim10-1 ts strain growth, BacTiter-Glo, 24 h; inhibition, % at 20 µM; 330,000 compounds, 2.2% hits;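 active = inhibition of at least 40%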;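 note: mutant grown at 25 °C; 0% = DMSO wells with yeast and 100% = wells holding no yeast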
PfHsp90 set2 – inhibits growth of yeast expressing Plasmodium falciparum Hsp90 | inhibition, % at 9.4 µM | S. cerevisiae expressing PfHsp90, BacTiter-Glo ATP, 48 h; yeast lacking PDR1 and PDR3 efflux regulators | 310,000 compounds, 0.32% hits;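 active = every replicate shows inhibition above about 80%, whatever the replicate mean, limit read from the data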;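 note: 0% = DMSO neutral controls and 100% = 20 µM radicicol positive controls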
TIM10 inh – TIM10 yeast growth inhibition | S. cerevisiae TIM10 strain growth, BacTiter-Glo luminescence, 24 h | inhibition, % at 10 µM | 330,000 compounds, 1.4% hits | AID 463195;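 active = inhibition of 40% or more at the single tested concentration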;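 note: wild-type TIM10 isogenic control strain grown at permissive 25 °C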
tim23-1 inh – growth inhibitors of tim23-1 mutant yeast; S. cerevisiae tim23-1 growth, BacTiter-Glo luminescence, 24 h; AID 463212; 330,000 compounds, 1.3% hits; inhibition, % at 20 µM;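 active = growth inhibition of the mutant yeast at or above 50%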;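 note: temperature-sensitive mutant grown at 25 °C; plate controls were DMSO-treated mutant yeast for no effect and medium wells lacking yeast for full effect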
SKKanGAS inh – blocks kanamycin growth of S. pyogenes SKKanGAS strain. 300,000 compounds, 1.3% hits. AID 1662. BacTiter-Glo, 6 h. inhibition, % at 7.5 µM;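 active = mean replicate score, as percent of positive control median, at least 50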;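 note: strain carries kanamycin resistance gene driven by streptokinase promoter and grows in 40 µg/ml kanamycin; loss of luminescence reflects streptokinase promoter inhibition or plain growth inhibition; 0% = median of DMSO wells and 100% = positive control at its reference dose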
NALP3 confirm – confirmation of NALP3 inhibitors in yeast; shares compounds with NLRP3 yeast inh; yeast expressing human NALP3, luminescence; inhibition, % at 10 µM; 1,300 compounds, 81% hits; in the data active = inhibition above about 48%
Casp1 ASC ctr – active in yeast caspase-1-ASC counter-screen for NALP3 inhibitors. shares compounds with NLRP3 yeast inh. yeast expressing Caspase-1-ASC, luminescence counter screen. inhibition, % at 10 µM. 1,000 compounds, 66% hits
NALP3 yeast rt – yeast NALP3 inhibition, confirmed on retest; yeast expressing human NALP3, luminescence read-out; 1,000 compounds, 53% hits; shares compounds with NLRP3 yeast inh; inhibition, % at 10 µM
tim10-1 conf – confirmation of tim10-1 mutant yeast growth inhibitors. shares compounds with tim10-1 inh. S. cerevisiae tim10-1 ts strain growth, BacTiter-Glo, 24 h. inhibition, % at 20 µM. 7,400 compounds, 56% hits. AID 463213;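 active = inhibition of yeast growth at or above a set limit in either of two repeat tests at 20 µM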;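 note: tim10-1 mutant grown at permissive 25 °C to find synthetic lethal compounds; 0% = DMSO yeast wells and 100% = medium wells without yeast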
tim10 confirm – TIM10 yeast growth inhibition, confirmed; shares compounds with TIM10 inh; S. cerevisiae tim10 strain growth, BacTiter-Glo luminescence, 24 h; inhibition, % at 10 µM; 4,600 compounds, 63% hits; AID 463215;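 active = inhibition of yeast growth at or above a set limit in either of two replicates at 10 µM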;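 note: this counterscreen used the strain with wild-type TIM10; 0% = yeast with DMSO and 100% = medium wells lacking yeast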
tim23-1 conf – confirmation of tim23-1 mutant yeast growth inhibitors. shares compounds with tim23-1 inh. S. cerevisiae tim23-1 growth, BacTiter-Glo luminescence, 24 h. inhibition, % at 20 µM. 4,400 compounds, 83% hits. AID 463218;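 active = inhibition above about 39% in either of two replicate wells at 20 µM, limit read from the data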;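 note: temperature-sensitive tim23-1 mutant grown at 25 °C; 0% = DMSO wells with yeast and 100% = medium wells without yeast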
Starred values were filed as active, the others as inactive; · = no result shown. A selection: hits, their analogues and other compounds. The true share with any hit is near 4.6%. Cut-off read from the data, not from the text of the source, unless noted: active = inhibition above about 50%; inactive = the rest.

SMILES | NLRP3 yeast inh | tim10-1 inh | PfHsp90 set2 | TIM10 inh | tim23-1 inh | SKKanGAS inh | NALP3 confirm | tim10-1 conf | others
COc1ccc(CCn2c(O)c(C=NCCN3CCCCC3)c(=O)[nH]c2=O)cc1OC | 11 | 19 | 16 | -4 | 3 | 2 | · | ·
O=c1oc2ccccc2c(O)c1[C@H]1c2ccc(O)cc2Oc2c1c(=O)oc1ccccc21 | 79* | 53* | -11 | 69* | 57* | -4 | 85* | 58* | Casp1 ASC ctr=87*;NALP3 yeast rt=78*;tim10 confirm=59*;tim23-1 conf=48*
C[C@]12CC[C@H](O)CC1=CCC1C2CC[C@@]2(C)C1CC[C@@H]2OCc1ccccc1 (stereo not given in full) | 16 | -6 | 29 | -13 | 1 | · | · | ·
COc1ccc(OC)c(N2C(=O)NC(=O)/C(=C\c3ccc([N+](=O)[O-])s3)C2=O)c1 | -15 | 69* | 91* | 84* | 52* | 10 | · | 73* | tim10 confirm=40*;tim23-1 conf=72*
COc1cc(C=C2C(=O)NC(=O)NC2=O)ccc1O | 0 | 4 | -7 | 94* | 0 | 0 | · | · | tim10 confirm=-4
Cc1ccc(-c2nn(Cc3ccccc3)cc2C=O)cc1 | 29 | 18 | -28 | 27 | 57* | 1 | · | · | tim23-1 conf=55*
COC(=O)C1=C(c2ccccc2OCc2ccccc2)C[C@@H]2CC[C@H]1N2C(=O)NCCN1CCOCC1 | 20 | 6 | 4 | 5 | 6 | · | · | ·
O=[N+]([O-])c1cc([As](=O)(O)c2ccc(O)c([N+](=O)[O-])c2)ccc1O | 11 | 5 | -6 | -11 | 2 | 6 | · | ·
CCCNC(=O)N1CCC2(CC1)OCCO2 | 1 | -5 | 20 | -1 | -2 | 6 | · | ·
NC1=C([N+](=O)[O-])C(c2ccc3c(c2)OCO3)c2c(c3ccccc3oc2=O)O1 (stereo not given) | -4 | 5 | · | 1 | 16 | -13 | · | ·
C[C@@H]1CC[C@@]2(NC1)O[C@H]1C[C@H]3[C@@H]4CC=C5C[C@@H](O)CC[C@]5(C)[C@H]4CC[C@]3(C)[C@H]1[C@@H]2C | -2 | 51* | -12 | 49* | 54* | -1 | · | 27 | tim10 confirm=51*;tim23-1 conf=68*
COc1ccc(C[C@H]2NC[C@H](O)[C@H]2OC(C)=O)cc1 | 98* | 73* | 5 | 75* | 36 | 0 | 99* | 69* | tim10 confirm=81*
CN1C(=O)NC(=O)/C(=C/c2ccc([N+](=O)[O-])s2)C1=O | 11 | 74* | 46 | 90* | 71* | 8 | · | 67* | tim10 confirm=44*;tim23-1 conf=80*
COC(=O)[C@@H]1[C@@H](C(=O)OC)C2(c3ccccc3-c3ccccc32)N(c2ccc(Cl)cc2)N1C#N | 9 | 33 | -26 | 21 | 26 | 0 | · | ·
C[C@H]1C[C@@H](C)C(=O)[C@@H]([C@H](O)CC2CC(=O)NC(=O)C2)C1 | 98* | 58* | 106* | 72* | 77* | -2 | 99* | 23 | Casp1 ASC ctr=100*;NALP3 yeast rt=99*;tim10 confirm=63*;tim23-1 conf=-10
CN1CCc2cc3c(c4c2C1Cc1ccccc1-4)OCO3 (stereo not given) | 39 | 33 | -12 | 28 | 67* | 4 | · | · | tim23-1 conf=67*
C/C=C(\C)C(=O)OC1C(C)=C2C(C1OC(=O)CCCCC)C(C)(OC(C)=O)CC(OC(=O)CCC)C1(O)C2OC(=O)C1(C)O (stereo not given) | 18 | 30 | · | 14 | 31 | 31 | · | ·
FC(F)(F)Oc1ccc(C2NCc3ccccc3-n3cccc32)cc1 (stereo not given) | 43 | 32 | 17 | 23 | 33 | 5 | · | ·
CC(C)(C)c1cc(C=C(C#N)C#N)cc(C(C)(C)C)c1O | 76* | 78* | -2 | 70* | 62* | · | 91* | 82* | Casp1 ASC ctr=98*;NALP3 yeast rt=96*;tim10 confirm=83*;tim23-1 conf=72*
O=C(O)c1ccccc1-c1ccc(C=C2C(=O)N(c3ccccc3)C(=S)N(c3ccccc3)C2=O)o1 | 14 | 43* | -3 | 18 | 35 | 1 | · | 39*
COC(=O)C1=C(c2c(C)noc2C)C[C@@H]2CC[C@H]1N2C(=O)NC1CC1 | 13 | -7 | -27 | -7 | 11 | · | · | ·
C[C@]12CC[C@@H](O)C[C@@H]1CC[C@@H]1[C@@H]2CC[C@]2(C)C(=O)CC[C@@H]12 | 56* | 22 | 4 | -21 | 37 | -4 | 67* | · | Casp1 ASC ctr=60*;NALP3 yeast rt=61*
CCOC(=O)N(c1ccccc1)P1(=S)OCC(C)O1 (stereo not given) | 9 | 50* | · | -20 | 7 | 0 | · | 12
COC(=O)C1=C(c2ccc(F)cc2OCc2ccccc2)C[C@@H]2CC[C@H]1N2C(=O)NCc1cc(C)oc1C(F)(F)F | 12 | 4 | -23 | 8 | 19 | · | · | ·
CN[C@H]1C[C@H]2O[C@@](C)([C@H]1OC)n1c3ccccc3c3c4c(c5c6ccccc6n2c5c31)C(=O)NC4 | 97* | 58* | · | 74* | 64* | 18 | 99* | 44* | tim10 confirm=67*;tim23-1 conf=70*
SMILES | NLRP3 yeast inh | tim10-1 inh | PfHsp90 set2 | TIM10 inh | tim23-1 inh | SKKanGAS inh | NALP3 confirm | tim10-1 conf | others
CCc1n[nH]c(CCN)n1 | 14 | 11 | -10 | 12 | 6 | -5 | · | ·
O=c1[nH]c(O)c(Cc2ccc3c(c2)OCO3)c(=O)[nH]1 | 6 | -4 | 9 | -10 | 8 | -15 | · | ·
CCCCCc1nc2c(c(=O)c3ccccc3n2C)c(=O)n1C1CCCCCC1 | 36 | -40 | 0 | 0 | 70* | 94* | · | · | tim23-1 conf=-34
CC[C@H](C)[C@@H]1O[C@@]2(C=CC1C)CC1C[C@@H](CC=C(C)C(O[C@H]3CC(OC)C(O[C@H]4CC(OC)C(O)C(C)O4)C(C)O3)C(C)C=CC=C3CO[C@@H]4C(O)C(C)=C[C@@H](C(=O)O1)[C@]34O)O2 (stereo not given in full) | 6 | 30 | · | -4 | 19 | · | · | ·
CN(C)c1ccc(C=C(C#N)C#N)cc1 | 31 | 32 | 2 | 12 | 20 | 0 | · | ·
Oc1cccc2nc3ccccc3nc12 | 47 | -10 | -15 | -19 | 5 | 5 | · | ·
Cc1c2ccncc2c(C)c2c1[nH]c1ccccc12 | 82* | 63* | -5 | 57* | 56* | 86* | 93* | 31 | Casp1 ASC ctr=72*;NALP3 yeast rt=40;tim10 confirm=70*;tim23-1 conf=62*
COC(=O)C[C@]1(C(=O)OC)CN(C#N)N(c2ccc(Cl)cc2)C12c1ccccc1-c1ccccc12 | 26 | 46* | -10 | 32 | 25 | -28 | · | 21
C[C@]1(O)CCC2C3CC[C@@H]4CC(=O)CC[C@]4(C)C3CC[C@@]21C (stereo not given in full) | 55* | -1 | 6 | -12 | 27 | · | 69* | · | Casp1 ASC ctr=68*;NALP3 yeast rt=42

Compound activity from PubChem BioAssay.
